HIF-2a block – blocks HIF-2a reporter activity; 786-0 RCC cells HIF-2a reporter, luciferase luminescence, overnight; inhibition, % at 18.8 µM; 0.72% of 360,000 active; AID 624352;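 active = inhibition of the luminescence signal of 40% or more relative to plate controls, in a single-dose primary screen at 18.75 µM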
KKLEB tox – counter-screen for CF NF-kB inhibitors: cytotoxicity | KKLEB CF airway cells viability, ATPlite luminescence, overnight; hits give low values; cells stimulated with P. aeruginosa culture filtrate | activity change (cytotoxicity), % at 5 µM | 0.36% of 360,000 active | AID 602141;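 active = corrected activity change at or below -50% at 5 µM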
CF NFkB block – blocks PAF-induced NF-kB reporter in cystic fibrosis cells. inhibition, % at 5 µM. AID 588850. KKLEB NF-kB-GFP reporter, GFP fluorescence overnight. 0.86% of 360,000 active;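 active = at least 50% inhibition at 5 µM, scaled per plate between neutral and stimulator controls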;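 also: PAF is a Pseudomonas aeruginosa culture filtrate used as stimulus; plate controls were PAF-stimulated DMSO wells for no effect and unstimulated DMSO wells for full effect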
EBV LMP1 NFkB – inhibitors of Epstein-Barr LMP1-induced NF-kappaB reporter. inhibition, % at 12.5 µM. LMP1-induced NF-kappaB luciferase reporter cells, luminescence. 0.69% of 350,000 active; in the data active = inhibition above about 41%;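 also: 0% = neutral control wells and 100% = reference inhibitor control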
TRPM1 prom inh – MITF TRPM1 promoter inhibition in SK-MEL-5 cells. AID 488899. 0.83% of 330,000 active. inhibition, % at 12.5 µM. SK-MEL-5 TRPM1 promoter luciferase, 24 h;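 active = mean inhibition across replicates of 60% or more, whatever share of single replicates reaches that level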
Peg3 promoter – reduces Peg3 promoter-driven luciferase expression in HeLa | HeLa PEG-Prom luciferase reporter, luminescence, overnight | inhibition, % at 20 µM | 1.7% of 360,000 active | AID 588405;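 active = inhibition of at least 50% at 20 µM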
* hit, by the source's call; . = no result given. A selection: hits, their analogues and other compounds. The true share with any hit is near 3%.

SMILES	HIF-2a block	KKLEB tox	CF NFkB block	EBV LMP1 NFkB	TRPM1 prom inh	Peg3 promoter
O=C(Cc1c(Cl)cccc1Cl)OCC(=O)c1ccc[nH]1	-108.1	9.6	-7.3	-2.3	.	-79.9
CCCCCCCCN1C(=O)[C@H](CC(=O)N2CCN(C(=O)OCC)CC2)C[C@@]2(C(=O)OC)CCCCC=C12	14.6	.	.	.	.	.
COc1ccc(C(=O)/C=C/c2ccc(OC)c(Cn3nnc4ccccc43)c2)cc1	35.7	-33.8	17.7	7.3	23.8	51.7*
Cc1oc(=O)c(NC(=O)c2ccccc2)cc1C(N)=O	3.7	-2.8	5.0	-11.1	5.9	2.5
CCN1CCCC1CNC(=O)c1ccc2c(c1)NC(=O)/C(=C\c1ccc(C)cc1)S2 (stereo not drawn)	-2.3	-13.1	9.5	-22.5	80.8*	102.5*
CCCn1c(NC(=O)c2ccc(Cl)c(S(=O)(=O)N3CCCC3)c2)nc2ccccc21	12.3	-7.0	-4.3	2.6	33.4	53.4*
CCNC(=S)NNC(=O)c1cc(-c2cccc(OC)c2)nc2ccccc12	-118.7	-3.8	-10.3	-10.3	1.4	-103.2
COCOCCn1cc(CN2CCS(=O)(=O)N(Cc3ccc(-c4ccc(Cl)c(Cl)c4)cc3)C(C)C2=O)nn1 (stereo not drawn)	-38.4	-12.9	20.1	14.8	.	92.8*
O=C(N/N=C/c1ccsc1)c1cc(-c2cccs2)nc2ccccc12	11.5	-19.7	17.7	-11.0	10.4	17.3
CC(NCC(O)COC1CCC(C(C)(C)C)CC1)c1ccccc1 (stereo not drawn)	10.3	-7.9	6.3	-12.9	-6.1	63.6*
CCCCCCCOC(=O)C[N+](C)(C)CCOC1CC2CCC1(C)C2(C)C (stereo not drawn)	-1.8	-38.3	47.3	10.7	93.8*	99.2*
Cc1cc(C)cc(NC(=O)CCc2nc3sc4c(c3c(=O)[nH]2)CCCC4)c1	4.1	-4.7	-2.3	-39.5	6.0	84.3*
C[C@@H]1CN([C@@H](C)CO)C(=O)c2cc(Br)cnc2O[C@H]1CN(C)Cc1ccccc1C(=O)O	3.5	-8.8	3.2	-0.1	.	-6.2
O=C(Nc1cccc(Br)c1)c1ccc(CSc2ccccc2)cc1	-103.2	-3.6	-8.6	12.0	-58.6	-70.4
CCOC(=O)N1CCC(NC(=O)c2ccc3c(c2)N=C(CC)c2cc(C)ccc2S3)CC1	18.7	6.7	17.0	8.5	25.2	34.1
C[C@@H]1CCCCCCCCC(=O)OCCN(C(=O)OC(C)(C)C)[C@H](C)CCCCCCCCC(=O)OCCN1C(=O)OC(C)(C)C	11.7	-3.3	-11.0	0.7	6.7	4.3
CN1OC[C@@H]2CN(C(=O)NC3CCCCC3)[C@H](c3ccc(N4CCCCC4)cc3)C[C@@H]21	-19.6	4.5	-13.6	.	.	-0.8
O=C(Nc1nc(-c2ccccc2)cs1)c1ccc(N2CCOCC2)c([N+](=O)[O-])c1	-14.6	-17.2	8.4	26.4	80.4*	66.7*
O=C(O)c1cc(/C=C/c2ccc(N3CCOCC3)cc2)nc2ccccc12	-63.3	0.0	2.5	59.2*	-5.5	-19.2
Cc1ccc(S(=O)(=O)Nc2ccc(NC(=O)Nc3cccc(C(F)(F)F)c3)cc2)cc1	7.4	-38.9	48.6	-5.7	5.6	95.7*
O=C(O)c1cc(-c2ccccc2)n(-c2ccc(F)cc2)n1	24.9	1.0	-21.5	-4.2	-4.2	78.2*
COc1ccc2[nH]cc(CCNC(=O)/C=C/[C@H]3O[C@@H](n4cc(C)c(=O)[nH]c4=O)C[C@@H]3O)c2c1	15.1	14.8	-6.3	.	.	10.1
O=C(CCC(=O)N1CCOc2ccc(Cl)cc21)NCCCN1CCN(c2ccccc2F)CC1	-1.3	-4.0	6.3	6.3	.	-0.1
CCCNC(=O)C1(C)CCCN(C(=O)c2cccc(C(F)(F)F)c2)C1 (stereo not drawn)	9.2	-4.3	3.0	.	.	-4.5
Nc1nc(N)c(N=O)c(Nc2cccc(Cl)c2)n1	-9.3	.	.	.	.	.
SMILES	HIF-2a block	KKLEB tox	CF NFkB block	EBV LMP1 NFkB	TRPM1 prom inh	Peg3 promoter
COc1ccc(C(=O)N/C(=C\c2ccc3c(c2)OCO3)C(=O)N2CCOCC2)cc1	11.3	-0.5	6.9	49.0*	1.4	-2.3
Cc1ccc2c(c1)c1c3n2CCN(C(=O)CCl)C3CCC1 (stereo not drawn)	-24.7	-25.6	20.2	-33.3	20.2	56.4*
CC1OC(C2CCCCC2)Cc2[nH]c(=S)[nH]c(=O)c21 (stereo not drawn)	0.8	.	.	.	.	.
NC(N)=NC(=O)c1nc(Cl)c(N2CCCCCC2)nc1N	-268.4	-24.4	1.7	74.0*	-125.4	-150.8
O=C(Cc1ccccn1)c1ccc(Cl)cc1	-259.9	12.5	-10.6	-1.9	-93.9	-318.0
CC(=O)N(C)/C=C1\Sc2ccccc2C1=O	-10.3	-10.0	7.8	-9.4	-0.5	-0.5

Screening data from PubChem.
